Experimental data: PubChem BioAssay (Tox21)
“And” between values parts separate entries of the source, which are not always exact repeats. Equal entries are not always repeated. Results filed as inconclusive are left out. Some compounds were tested as several samples or in several runs, with calls that do not always agree. The source made the active and inactive calls. Unless noted, calls follow the shape of the dose curve; as a rule, active = well fitted curve in the direction sought with a large enough effect in the repeat runs; inconclusive = weak or mixed curves; inactive = no such curve, though single readings can be large; an effect the other way counts as inactive or inconclusive.

Legend:
[1] = qHTS assay to identify small molecule agonists of the estrogen receptor alpha (ER-alpha) signaling pathway in the presence of an antagonist - cell viability counter screen (AID 1259386);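 also: cells exposed to compounds for 22 h at 37 °C before the viability read; nearly all actives have a fitted effect of over 30% in size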; also: potency is read from the fitted curve at half-maximal effect; as to activity change, negative = cytotoxicity: series mostly up to about 92 µM
Procedure, shortened: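 Cells are starved of estrogens for 5 days in charcoal-stripped serum, seeded for 24hr and co-treated with ICI-182,780 (10.0nM final) and test compounds. After 22hr at 37C, viability is read as CellTiter-Fluor fluorescence.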

[2] = target: Progesterone receptor (Homo sapiens) (UniProt P06401); experiment: qHTS assay to identify small molecule agonists of the progesterone receptor (PR) signaling pathway (AID 1346784; calls by dose curve; also: nearly all actives have a fitted effect of over 30% in size)
Procedure, shortened: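 PR-UAS-bla HEK 293T cells carrying a UAS-driven beta-lactamase reporter were seeded in medium with 2% charcoal-stripped FBS, preincubated 6 hr at 37C, then exposed to compounds in DMSO for 16 hr; agonism was read by LiveBLAzer B/G FRET fluorescence.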

[3] = target: Progesterone receptor (Homo sapiens) (UniProt P06401); experiment: qHTS assay to identify small molecule antagonists of the progesterone receptor (PR) signaling pathway (AID 1346795; active = well fitted inhibition curve with a large enough effect in the signal ratio in the repeat runs, not every such curve was filed as active; the % refers to the signal ratio)
Procedure, shortened: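 PR-UAS-bla HEK293T cells carrying a UAS-driven beta-lactamase reporter were plated in medium with 2% charcoal-stripped FBS and rested 6 hr at 37C. Compounds were added with 1 nM R5020 (final) for 16 hr, then FRET substrate loaded 2 hr at room temperature.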

[4] = qHTS assay to identify small molecule antagonists of the progesterone receptor (PR) signaling pathway - cell viability counter screen (AID 1346798); also: series mostly up to about 92 µM; nearly all actives have a fitted effect of over 50% in size
Procedure, shortened: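 PR-UAS-bla HEK293T cells in medium with 2% charcoal-stripped FBS were treated with compounds plus R5020 for 16 hr at 37C. Cell viability was then read by CellTiter-Glo luminescence after 30 min at room temperature in the same wells.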

[5] = qHTS assay to identify small molecule agonists of the progesterone receptor (PR) signaling pathway - cell viability counter screen (AID 1346799; calls by dose curve; also: nearly all actives have a fitted effect of over 45% in size)
Procedure, shortened: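 PR-UAS-bla HEK293T cells, 3,000 per well in medium with 2% charcoal-stripped FBS, were preincubated 6 hr at 37C, then exposed to compounds for 16 hr; viability was read as CellTiter-Glo luminescence after 30 min at room temperature.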

[6] = qHTS assay to identify small molecule antagonists of the TGF-beta/Smad signaling pathway - cell viability counter screen (AID 1346824); also: nearly all actives have a fitted effect of over 50% in size; also: potency is read from the fitted curve at half-maximal effect
Procedure, shortened: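 SBE-bla HEK 293T cells were plated overnight at 37 C, then given compounds in DMSO plus TGF-beta1 (added as 0.25 ng/mL solution) for 5 hr. After the bla read, CellTiter-Glo was added to the same wells and luminescence read after 30 min at room temperature.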

[7] = qHTS assay to identify small molecule agonists of the TGF-beta/Smad signaling pathway - cell viability counter screen (AID 1346829); also: nearly all actives have a fitted effect of over 45% in size; also: potency is read from the fitted curve at half-maximal effect; as to activity change, negative = cytotoxicity: top concentration of the series differs between compounds
Procedure, shortened: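 In parallel with the Smad reporter read, viability of HEK 293T cells stably carrying SBE-bla is quantified by ATP luminescence following 5 hr compound treatment.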

[8] = qHTS assay to identify small molecule agonists of the TGF-beta/Smad signaling pathway (AID 1346859; active = well fitted activation curve with a large enough effect in the signal ratio in the repeat runs, not every such curve was filed as active; the % refers to the signal ratio; also: series mostly up to about 77 µM)
Procedure, shortened: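 HEK 293T cells stably carrying a beta-lactamase reporter driven by the Smad binding element were seeded overnight, exposed to DMSO-dissolved compounds for 5 hr at 37 C, 5% CO2, then loaded with FRET substrate for 2 hr at room temperature.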

[9] = target: Thyrotropin-releasing hormone receptor (Homo sapiens) (UniProt P34981); experiment: qHTS assay to identify small molecule antagonists of the thyrotropin-releasing hormone receptor (TRHR) signaling pathway (AID 1346877; active = well fitted inhibition curve with a large enough effect in the repeat runs, not every such curve was filed as active; also: series mostly up to about 51 µM)
Procedure, shortened: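 Cells (TRHR-HEK293) are plated and kept 18 h at 37 °C/5% CO2. A calcium-sensitive dye is added for 2 h, compound follows for 5 min at room temperature, and TRH is then given at 1 nM final.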

[10] = target: Thyrotropin-releasing hormone receptor (Homo sapiens) (UniProt P34981); experiment: qHTS assay to identify small molecule agonists of the thyrotropin-releasing hormone receptor (TRHR) signaling pathway (AID 1346891; calls by dose curve; also: series mostly up to about 58 µM)
Procedure, shortened: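 TRHR-expressing HEK293 cells were plated 18 h at 37 °C/5% CO2, loaded with calcium dye 2 h at 37 °C, then given compound in DMSO; fluorescence was read kinetically for 3 min at 1 s intervals.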

[11] = Human pregnane X receptor (PXR) small molecule agonists, qHTS cell viability counter screen (AID 1346977); also: nearly all actives have a fitted effect of over 50% in size; also: potency is read from the fitted curve at half-maximal effect
Procedure, shortened: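 PXR-Luc HepG2 cells in medium with 5% charcoal-stripped FBS were pre-incubated 5hr, then exposed to compounds for 24hr at 37C. Viability was read in the same wells by CellTiter-Fluor fluorescence, reagent added after 23hr with a 1hr incubation.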

[12] = Caspase-3/7 induction in HepG2 cells by small molecules, qHTS assay (AID 1346978); also: nearly all actives have a fitted effect of over 15% in size
Procedure, shortened: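 Wild-type HepG2 cells (2,000/well) were settled 5 h at 37 C, 5% CO2, then exposed to compounds in DMSO for 17 h. Caspase-3/7 activity was read by luminescence 30 min after adding Caspase-Glo 3/7 reagent at room temperature.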

[13] = Caspase-3/7 induction in CHO-K1 cells by small molecules, qHTS cell viability counter screen (AID 1346979); also: nearly all actives have a fitted effect of over 35% in size; also: potency is read from the fitted curve at half-maximal effect
Procedure, shortened: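 Wild-type CHO-K1 cells were seeded at 1,500 per well, rested 5hr at 37 C, then exposed to compounds in DMSO. After 16hr, CellTiter-Fluor reagent was added and fluorescence read 1hr later as the viability measure.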

[14] = Caspase-3/7 induction in CHO-K1 cells by small molecules, qHTS assay (AID 1346980); also: nearly all actives have a fitted effect of over 15% in size
Procedure, shortened: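 Wild-type cells were seeded at 1,500 per well and settled 5 hr at 37 C, 5% CO2, then exposed to DMSO-dissolved compounds for 17 hr. Caspase-Glo 3/7 reagent was added, and luminescence was read after 30min at room temperature.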

[15] = target: Nuclear receptor subfamily 1 group I member 2 (Homo sapiens) (UniProt O75469); experiment: Human pregnane X receptor (PXR) small molecule agonists, qHTS assay (AID 1346982); also: nearly all actives have a fitted effect of over 35% in size
Procedure, shortened: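 Agonist mode qHTS: PXR-Luc HepG2 cells plated 5 hr before DMSO-dissolved compounds were pinned in, cultured 24 hr at 37 C, 5% CO2; ONE-Glo luminescence readout.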

[16] = Caspase-3/7 induction in HepG2 cells by small molecules, qHTS cell viability counter screen (AID 1346981); also: nearly all actives have a fitted effect of over 30% in size; also: potency is read from the fitted curve at half-maximal effect; as to activity change, negative = cytotoxicity: series mostly up to about 92 µM
Procedure, shortened: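 Steps: seed 2,000 HepG2 cells per well; incubate 5 hr at 37 C; pin-add compounds in DMSO; incubate 16 hr; add CellTiter-Fluor; after 1 hr at 37 C and 5% CO2, read fluorescence.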

[17] = target: Cytochrome P450 2D6 (Homo sapiens) (UniProt P10635); experiment: Cytochrome P450 Family 2 Subfamily D Member 6 (CYP2D6) small molecule antagonists: luciferase reporter qHTS assay (AID 1671196); also: series mostly up to about 120 µM; nearly all actives have a fitted effect of over 50% in size
Procedure, shortened: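 P450-Glo format: CYP2D6 converts a proluciferin substrate to luciferin in an NADPH-driven reaction lasting 1 h at room temperature. Light output, proportional to CYP2D6 activity, reflects interference by test chemicals.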
% is scaled to controls: 0 for no effect and ±100 for the full control effect.

Cytochrome P450 2D6 (Homo sapiens), sequence (P10635 whole entry, looked up): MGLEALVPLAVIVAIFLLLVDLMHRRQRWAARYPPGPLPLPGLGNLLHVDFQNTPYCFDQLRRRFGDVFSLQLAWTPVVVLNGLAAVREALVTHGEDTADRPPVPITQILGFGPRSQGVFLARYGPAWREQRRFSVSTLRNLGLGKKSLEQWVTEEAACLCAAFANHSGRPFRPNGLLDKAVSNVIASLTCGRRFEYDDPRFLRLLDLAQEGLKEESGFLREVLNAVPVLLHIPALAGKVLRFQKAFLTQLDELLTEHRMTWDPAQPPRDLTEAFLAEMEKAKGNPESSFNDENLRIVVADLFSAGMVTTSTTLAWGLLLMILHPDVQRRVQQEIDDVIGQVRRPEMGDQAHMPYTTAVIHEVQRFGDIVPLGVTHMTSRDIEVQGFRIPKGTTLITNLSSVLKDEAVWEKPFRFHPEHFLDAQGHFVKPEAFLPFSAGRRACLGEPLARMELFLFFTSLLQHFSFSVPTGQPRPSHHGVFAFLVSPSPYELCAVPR
Thyrotropin-releasing hormone receptor (Homo sapiens), sequence (P34981 whole entry, looked up): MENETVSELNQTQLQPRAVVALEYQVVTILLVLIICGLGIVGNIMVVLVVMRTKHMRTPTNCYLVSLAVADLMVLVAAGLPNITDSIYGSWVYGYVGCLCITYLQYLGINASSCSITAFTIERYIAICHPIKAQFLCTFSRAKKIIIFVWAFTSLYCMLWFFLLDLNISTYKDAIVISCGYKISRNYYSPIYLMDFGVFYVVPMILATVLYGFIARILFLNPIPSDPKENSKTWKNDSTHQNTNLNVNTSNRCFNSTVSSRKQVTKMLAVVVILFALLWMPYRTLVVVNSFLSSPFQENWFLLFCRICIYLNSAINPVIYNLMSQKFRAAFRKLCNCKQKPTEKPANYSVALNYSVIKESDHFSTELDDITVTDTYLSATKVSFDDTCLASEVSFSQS
Progesterone receptor (Homo sapiens), sequence (P06401 whole entry, looked up): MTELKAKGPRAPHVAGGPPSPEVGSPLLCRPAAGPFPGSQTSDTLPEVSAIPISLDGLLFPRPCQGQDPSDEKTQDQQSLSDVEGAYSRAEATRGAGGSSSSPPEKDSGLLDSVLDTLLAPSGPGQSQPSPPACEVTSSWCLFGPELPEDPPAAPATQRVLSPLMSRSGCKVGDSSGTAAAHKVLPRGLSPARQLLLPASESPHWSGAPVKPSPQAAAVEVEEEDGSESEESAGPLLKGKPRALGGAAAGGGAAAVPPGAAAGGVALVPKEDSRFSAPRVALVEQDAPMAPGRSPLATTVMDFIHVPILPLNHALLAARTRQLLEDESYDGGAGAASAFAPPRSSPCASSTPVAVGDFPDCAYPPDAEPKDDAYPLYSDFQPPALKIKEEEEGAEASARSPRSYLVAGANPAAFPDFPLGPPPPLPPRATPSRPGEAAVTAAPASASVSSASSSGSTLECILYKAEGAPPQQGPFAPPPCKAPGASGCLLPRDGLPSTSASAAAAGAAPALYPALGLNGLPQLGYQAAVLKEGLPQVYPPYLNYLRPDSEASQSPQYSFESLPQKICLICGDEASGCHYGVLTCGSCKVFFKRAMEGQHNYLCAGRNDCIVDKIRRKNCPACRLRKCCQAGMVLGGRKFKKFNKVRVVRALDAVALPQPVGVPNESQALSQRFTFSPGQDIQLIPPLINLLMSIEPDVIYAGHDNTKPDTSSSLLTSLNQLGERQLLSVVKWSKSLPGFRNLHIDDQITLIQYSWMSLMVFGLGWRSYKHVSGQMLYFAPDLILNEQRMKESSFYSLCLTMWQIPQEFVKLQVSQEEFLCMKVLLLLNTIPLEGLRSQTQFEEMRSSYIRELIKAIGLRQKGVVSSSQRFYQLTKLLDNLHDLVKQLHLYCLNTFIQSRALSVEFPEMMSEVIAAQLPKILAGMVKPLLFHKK
Nuclear receptor subfamily 1 group I member 2 (Homo sapiens), sequence (O75469 whole entry, looked up): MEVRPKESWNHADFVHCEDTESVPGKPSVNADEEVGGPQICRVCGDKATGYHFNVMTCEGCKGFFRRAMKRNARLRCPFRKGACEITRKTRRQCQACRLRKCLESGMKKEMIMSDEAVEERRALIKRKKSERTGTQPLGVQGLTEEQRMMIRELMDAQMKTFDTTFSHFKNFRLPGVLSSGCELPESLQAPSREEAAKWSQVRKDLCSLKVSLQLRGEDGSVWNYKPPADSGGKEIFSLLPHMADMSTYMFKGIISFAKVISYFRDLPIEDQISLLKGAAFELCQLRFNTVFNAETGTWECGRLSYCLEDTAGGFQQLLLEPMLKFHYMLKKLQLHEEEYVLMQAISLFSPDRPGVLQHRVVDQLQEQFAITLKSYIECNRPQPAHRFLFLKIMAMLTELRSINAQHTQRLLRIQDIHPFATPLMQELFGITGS

CCCCCCCCCCCCO
inactive: Potency [1] | Potency [2] | Potency [3] | Potency [4] | Potency [5] | Potency [6] | Potency [7] | outcome [8] | Potency [9] | Potency [10] | Potency [11] | Potency [12] | Potency [13] | Potency [14] | Potency [15]

Cc1ccc(C(C)(C)C)cc1
inactive: Potency [1] | Potency [2] | Potency [3] | Potency [4] | Potency [5] | Potency [6] | Potency [7] | outcome [8] | Potency [9] | Potency [10] | Potency [11] | Potency [12] | Potency [13] | Potency [14] | Potency [16] | Potency [15]

CC1(C)OC(=O)NC1=O
inactive: Potency [1] | Potency [2] | Potency [3] | Potency [4] | Potency [5] | Potency [6] | Potency [7] | outcome [8] | Potency [11] | Potency [12] | Potency [13] | Potency [14] | Potency [16] | Potency [17]

CCCN1C=CN(C)C1
inactive: Potency [1] | Potency [2] | Potency [3] | Potency [4] | Potency [5] | Potency [6] | Potency [7] | outcome [8] | Potency [11] | Potency [12] | Potency [13] | Potency [14] | Potency [15] | Potency [17]

NCCOCCO
inactive: Potency [1] | Potency [2] | Potency [3] | Potency [4] | Potency [5] | Potency [6] | Potency [7] | outcome [8] | Potency [9] | Potency [10] | Potency [11] | Potency [12] | Potency [13] | Potency [14] | Potency [16] | Potency [15] | Potency [17]

O=[Se](O)O
active: Potency [1] 38.6 µM | Potency [6] 2.46 µM | Potency [7] 2.19 µM | Potency [11] 24.4 µM | Potency [13] 54.5 µM
inactive: activity change, negative = cytotoxicity [1] 10.8% [at 19 µM] | Potency [2] | Potency [3] | Potency [4] | Potency [5] | viability change, negative = cytotoxic [6] 0.606% [at 15.8 µM] | activity change, negative = cytotoxicity [7] 8.13% [at 15.8 µM] | activation [8] -0.714% [at 15.8 µM] | Potency [9] | Potency [10] | activity change, negative = cytotoxicity [11] 6.76% [at 19 µM] | Potency [12] | activity change, negative = cytotoxicity [13] 5.77% [at 19 µM] | Potency [14]

C=CCNCC=C
inactive: Potency [2] | Potency [3] | Potency [4] | Potency [5] | Potency [6] | Potency [7] | outcome [8] | Potency [9] | Potency [10] | Potency [11] | Potency [12] | Potency [13] | Potency [14]

Nc1ccc2c(c1)C(=O)c1ccccc1C2=O
inactive: Potency [1] | Potency [2] | Potency [3] | Potency [4] | Potency [6] | Potency [7] | outcome [8] | Potency [9] | Potency [10] | Potency [12] | Potency [14]
active: Potency [13] 53.5 µM and 54.5 µM | Potency [16] 30.1 µM
